Test results published in PubChem BioAssay (NCATS).
Records with an inconclusive call do not appear. The source made the active and inactive calls. Unless noted, calls come from the whole dose curve. Peptide text beside a SMILES is read from it.

Assays:
[1] = AP1 Signaling Pathway (AID 357; active = well fitted curve in either direction with a large enough effect, not every such curve was filed as active; note: % is set by controls: 0 for no effect and ±100 for the full control effect)
Summary of the method: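 ME-180 cells with beta-lactamase reporter under AP-1 response element, stimulated with EC50 EGF; compounds tested in titration series, 5 h at 37 °C. CCF4 substrate added 2.5 h at room temperature; 460/530 nm emission ratio gave %activity and AC50.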

[2] = NFAT Signaling Pathway (AID 444; active = well fitted curve in either direction with a large enough effect, not every such curve was filed as active;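 note: carbachol stimulus at about its EC50 of 1 µM final; % is set by controls: 0 for no effect and ±100 for the full control effect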); conditions: Jurkat NFAT-bla M1, carbachol, beta-lactamase ratio, 5 h
Summary of the method: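 Jurkat cells with NFAT-driven β-lactamase reporter and co-expressed M1 receptor, stimulated with carbachol (final 1 uM, ~EC50), compound titration, 5 h at 37 °C. CCF4 loaded 1 h at RT; 460/530 nm ratio gave %activity and AC50.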

[3] = Stat Signaling Pathway (AID 446; active = well fitted curve in either direction with a large enough effect, not every such curve was filed as active;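 note: ME-180 cervical cancer cells given 40 pM IL-6 alongside compound; SIE-controlled beta-lactamase reporter measured as 460/530 nm FRET emission ratio; % is set by controls: 0 for no effect and ±100 for the full control effect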)
Summary of the method: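 ME-180 cells carrying a SIE-driven beta-lactamase reporter are stimulated with 40 pM IL-6 for 5 h at 37C in the presence of compound. The 460/530 nm FRET substrate ratio is read after 2.5 h at RT. Data are normalised to 300 pM IL-6 and to 125 nM JAK inhibitor controls.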

[4] = Cell Viability - BJ (AID 421); conditions: BJ fibroblast viability, qHTS;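 note: potency is the fitted concentration of half-maximal effect; cells exposed to compound for 40 hours at 37 °C before readout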
Summary of the method: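 Normal human BJ foreskin fibroblasts, 1500/well in complete medium, treated 40 hr at 37 °C. Cellular ATP by CellTiter-Glo luminescence; normalized to DMSO and 100 uM tamoxifen, AC50 from Hill fit.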

[5] = Cell Viability - Hek293 (AID 427;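 active = compounds whose dose-response curve shows a full or clear partial loss of cell viability, called from curve shape rather than a numeric limit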;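 note: potency is the fitted concentration of half-maximal effect; cells exposed to compound for 40 hours at 37 °C before reading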); conditions: qHTS
Summary of the method: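 HEK293 cells in complete medium were exposed to compound for 40 hr at 37 °C, then cellular ATP was read by CellTiter-Glo luminescence. Data were normalized to DMSO (basal) and 100 uM tamoxifen (100% inhibition), and AC50 came from Hill fits.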

[6] = Cell Viability - HepG2 (AID 433); conditions: qHTS;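 note: potency is the fitted concentration of half-maximal effect; potency for ATP loss meaning cytotoxicity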
Summary of the method: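 Cytotoxicity read as ATP loss (CellTiter-Glo luminescence) after 40 hr compound exposure of HepG2, 1500 cells/well, 37 °C. AC50 by Hill equation; 0% set by DMSO, 100% inhibition by 100 uM tamoxifen.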

[7] = Cell Viability - MRC5 (AID 434); conditions: MRC5 lung fibroblast viability, qHTS;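 note: potency is the fitted concentration of half-maximal effect; potency reflects cytotoxicity seen as loss of intracellular ATP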
Summary of the method: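 MRC5 normal human lung fibroblasts, 1500 cells/well, exposed to compound for 40 hr at 37 C. Cellular ATP was read by CellTiter-Glo luminescence; data normalized to DMSO and 100 uM tamoxifen, with AC50 from Hill fits.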

[8] = Cell Viability - SK-N-SH (AID 435); conditions: SK-N-SH neuroblastoma cell viability qHTS; note: potency is the fitted concentration of half-maximal effect
Summary of the method: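 qHTS cytotoxicity: CellTiter-Glo ATP luminescence after 40 h compound exposure of human neuroblastoma SK-N-SH cells at 37 °C. AC50 derived by Hill-equation fitting, with DMSO as basal and 100 uM tamoxifen as full inhibition.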

[9] = biological target: Cytochrome P450 1A2 (Homo sapiens) (UniProt P05177); test: p450-cyp1a2 (AID 410); note: potency is the fitted concentration of half-maximal effect;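 for activity change, negative = inhibition: -100% = full effect of reference inhibitor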
Sequence of Cytochrome P450 1A2 (Homo sapiens) (P05177 whole entry, looked up): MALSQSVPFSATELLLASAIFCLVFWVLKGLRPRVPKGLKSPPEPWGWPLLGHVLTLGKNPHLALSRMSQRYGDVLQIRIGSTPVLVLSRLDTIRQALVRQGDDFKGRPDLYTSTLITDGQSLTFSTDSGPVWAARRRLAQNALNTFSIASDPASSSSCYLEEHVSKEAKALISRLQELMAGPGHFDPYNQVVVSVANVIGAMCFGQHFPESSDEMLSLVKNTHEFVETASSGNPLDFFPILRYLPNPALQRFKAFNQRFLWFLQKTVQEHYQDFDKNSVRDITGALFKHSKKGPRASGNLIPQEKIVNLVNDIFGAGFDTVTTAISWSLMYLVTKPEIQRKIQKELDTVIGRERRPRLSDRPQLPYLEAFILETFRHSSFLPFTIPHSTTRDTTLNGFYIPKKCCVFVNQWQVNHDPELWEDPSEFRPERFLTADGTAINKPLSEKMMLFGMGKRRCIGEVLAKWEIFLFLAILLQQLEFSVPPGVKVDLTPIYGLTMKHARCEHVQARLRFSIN
Summary of the method: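 Inhibition was calculated relative to 57 uM furafylline (full inhibition). The reaction used human CYP1A2 at 20nM with Luciferin-ME at its Km, 100uM, driven by an NADPH-regenerating system for 60 min at room temperature.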

[10] = biological target: Lysosomal acid glucosylceramidase (Homo sapiens) (UniProt P04062); test: Glucocerebrosidase-p2 (AID 348; in the data active = potency below about 10 µM; note: potency is the fitted concentration of half-maximal effect); conditions: purified GBA, blue fluorogenic substrate, 40 min
Sequence of Lysosomal acid glucosylceramidase (Homo sapiens) (P04062 whole entry, looked up): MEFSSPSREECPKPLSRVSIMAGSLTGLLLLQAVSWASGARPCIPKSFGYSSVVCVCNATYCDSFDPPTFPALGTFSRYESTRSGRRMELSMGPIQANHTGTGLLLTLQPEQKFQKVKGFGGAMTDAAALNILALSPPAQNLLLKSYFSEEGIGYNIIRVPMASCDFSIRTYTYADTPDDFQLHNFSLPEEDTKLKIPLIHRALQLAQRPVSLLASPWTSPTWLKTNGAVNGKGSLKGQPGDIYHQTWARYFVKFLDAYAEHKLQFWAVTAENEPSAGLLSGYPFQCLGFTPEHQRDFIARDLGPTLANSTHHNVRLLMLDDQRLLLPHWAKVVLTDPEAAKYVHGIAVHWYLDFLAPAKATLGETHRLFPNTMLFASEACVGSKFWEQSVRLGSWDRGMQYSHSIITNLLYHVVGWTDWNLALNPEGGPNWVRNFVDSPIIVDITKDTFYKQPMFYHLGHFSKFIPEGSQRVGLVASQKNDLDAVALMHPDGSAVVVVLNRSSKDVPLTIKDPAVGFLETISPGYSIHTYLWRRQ
Summary of the method: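 Compounds titrated from 0.6 nM upwards against 0.2 nM enzyme in pH 5.9 citric acid/KH2PO4, taurocholate, tween-20; blue fluorogenic substrate 80 uM, 40 min room temperature, stopped and read Ex 365/Em 440 for AC50.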

CC[N+](C)(C)Cc1ccccc1Br
inactive: outcome [1] | activity change, negative = inhibition ([2]; at 17.2 µM (top of the series)) -8.6% | activity change, negative = inhibition ([2]; at 38 µM (top of the series)) -11% | outcome [3]

C[C@@H]1C[C@H]2[C@@H]3CCC4=CC(=O)C=C[C@]4(C)[C@@]3(F)[C@@H](O)C[C@]2(C)[C@@]1(O)C(=O)COP(=O)(O)O
inactive: outcome [1] | outcome [3]

CC(C)=O
inactive: Potency [4] > 92 µM | Potency [5] > 92 µM | Potency [6] > 92 µM | Potency [7] > 92 µM | Potency [8] > 92 µM

CC(=O)N[C@@H](CC(=O)O)C(=O)N[C@@H](CCC(=O)O)C(=O)O (Ac-Asp-Glu-OH)
inactive: Potency [9] | activity change, negative = inhibition ([2]; at 17.2 µM (top of the series)) -12.3% | outcome [3]

CCCCC/C=C\C/C=C\CCCCCCCC(=O)O
inactive: Potency [4] > 92 µM | Potency [5] > 92 µM | Potency [6] > 92 µM | Potency [7] > 92 µM | Potency [8] > 92 µM

Cc1ccccc1
inactive: Potency [4] > 92 µM | Potency [5] > 92 µM | Potency [6] > 92 µM | Potency [7] > 92 µM | Potency [8] > 92 µM

CC1=C(/C=C/C(C)=C/C=C/C(C)=C/CO)C(C)(C)CCC1
inactive: Potency [4] > 92 µM | Potency [5] > 92 µM | Potency [6] > 92 µM | Potency [7] > 92 µM

IC(I)I
inactive: Potency [4] > 92 µM | Potency [5] > 92 µM | Potency [6] > 92 µM | Potency [7] > 92 µM | Potency [8] > 92 µM

CC(O)CO (stereo not given)
inactive: Potency [4] > 92 µM | Potency [5] > 92 µM | Potency [6] > 92 µM | Potency [7] > 92 µM | Potency [8] > 92 µM

CC(C)N=c1cc2n(-c3ccc(Cl)cc3)c3ccccc3nc-2cc1Nc1ccc(Cl)cc1
active: activity change, negative = inhibition ([2]; at 17.2 µM (top of the series)) -120%
inactive: Potency [9] | outcome [3]

Cc1c(C)c2c(c(C)c1O)CC[C@@](C)(CCC[C@@H](C)CCC[C@@H](C)CCCC(C)C)O2
inactive: outcome [1] | Potency [9] | activity change, negative = inhibition ([2]; at 17.2 µM (top of the series)) -1.66% | outcome [3]

CC1=C2[C@@H]([C@H](C)CC[C@H]2/C=C(\C)C(=O)O)[C@H](O)C1
inactive: Potency [4] > 92 µM | Potency [5] > 92 µM | Potency [6] > 92 µM | Potency [7] > 92 µM | Potency [8] > 92 µM

O=CCCCC=O
inactive: Potency [4] > 92 µM | Potency [5] > 92 µM | Potency [6] > 92 µM | Potency [7] > 92 µM

O=C1CSC2(CCN(CCCN3c4ccccc4Sc4ccc(Cl)cc43)CC2)N1
inactive: outcome [1] | outcome [3]
active: Potency [9] 3.16 µM

CC(Cc1ccc(O)c(O)c1)C(C)Cc1ccc(O)c(O)c1 (stereo not given)
inactive: outcome [3]

O=C(O)CC/C=C\CC[C@H]1[C@@H](N2CCCCC2)[C@@H](O)C[C@@H]1OCc1ccc(-c2ccccc2)cc1
inactive: Potency [9]

COC(=O)CCC(=O)CN
inactive: outcome [1] | outcome [3]

CC(C)(C)NC(=O)[C@@H]1C[C@@H]2CCCC[C@@H]2CN1C[C@@H](O)[C@H](Cc1ccccc1)NC(=O)[C@H](CC(N)=O)NC(=O)c1ccc2ccccc2n1
active: Potency [6] 65.4 µM

CC(=O)OCC(=O)[C@@]12OC3(CCCC3)O[C@@H]1C[C@H]1[C@@H]3CCC4=CC(=O)C=C[C@]4(C)[C@@]3(F)[C@@H](O)C[C@@]12C
inactive: outcome [1] | outcome [3]

CCCC(=O)Nc1ncnc2c1ncn2[C@@H]1O[C@@H]2COP(=O)(O)O[C@H]2[C@H]1OC(=O)CCC
inactive: outcome [1] | activity change, negative = inhibition ([2]; at 17.2 µM (top of the series)) -26.8% | outcome [3]

CCOc1ccc2c(c1)C(C)=CC(C)(C)N2
active: Potency [9] 5.01 µM
inactive: outcome [1] | Potency [4] > 92 µM | Potency [5] > 92 µM | Potency [6] > 92 µM | Potency [7] > 92 µM | Potency [8] > 92 µM | activity change, negative = inhibition ([2]; at 17.2 µM (top of the series)) 4.3% | outcome [3]

O=C(O)CCC(=O)C(=O)O
inactive: Potency [10] > 11.4 µM | outcome [1] | activity change, negative = inhibition [9] -11.7% [at 11.4 µM] | Potency [4] > 92 µM | Potency [5] > 92 µM | Potency [6] > 92 µM | Potency [7] > 92 µM | Potency [8] > 92 µM | activity change, negative = inhibition ([2]; at 7.69 µM (top of the series)) 15.2% | outcome [3]

CC(C)(C)C(=O)OCOC(=O)[C@@H]1N2C(=O)[C@@H](N=CN3CCCCCC3)[C@H]2SC1(C)C
inactive: outcome [1] | outcome [3]

COc1ccc(CCNC[C@H](O)c2ccc(O)cc2)cc1OC
inactive: outcome [1] | Potency [9] | activity change, negative = inhibition ([2]; at 38 µM (top of the series)) -28.1% | outcome [3]

CN(C)CCCN1c2ccccc2C(C)(C)c2ccccc21
active: Potency [9] 5.01 µM
inactive: Potency [10] > 11.4 µM | outcome [3]
